This passage reports outcome and AC50 results from PubChem BioAssay (EPA / NIEHS).

Calls of active or inactive are those of the source. The calls were made as follows: active = hit-call score of the fitted dose curve at least 0.9, where 1 is the maximum; inactive = score below 0.9.

Read-out in assay [1]: Vascular endothelial growth factor receptor 2 (Homo sapiens) (UniProt P35968)
Kind of assay: BSK_4H_VEGFRII: BioMAP Diversity Plus: 4H Assay for Vascular endothelial growth factor receptor 2 (VEGFR2) Biomarker Activity (AID 2283031).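 As to AC50: cell-surface VEGFR2 protein level quantified by ELISA.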 As to conditions: primary human endothelial cells (HUVEC); actives raise or lower the signal. In short, it runs like this:
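Primary human umbilical vein endothelial cells in the BioMAP 4H system were dosed with test chemical, and 24 h later VEGFRII was measured by ELISA. Activity was fitted bidirectionally against DMSO as negative control and baseline.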

Read-out in assay [2]: Human Leukocyte Antigen - DR isotype (HLADR), HLA-DRA (gene 3122)
Kind of assay: BSK_BE3C_HLADR: BioMAP Diversity Plus: BE3C Assay for Human Leukocyte Antigen - DR isotype (HLADR) Biomarker Activity (AID 2283032). As to conditions: primary human bronchial epithelial cells; actives raise or lower the signal. In short, it runs like this: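 Human primary bronchial epithelial cells (BE3C system) exposed to compound for 24 hours; cell-surface HLA-DR measured by ELISA, fitted bidirectionally relative to DMSO. Total protein by SRB in parallel cultures tracked cytotoxicity.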

Read-out in assay [3]: Vascular cell adhesion molecule 1 (VCAM1), VCAM1 (gene 7412)
Kind of assay: BSK_4H_VCAM1: BioMAP Diversity Plus: 4H Assay for Vascular cell adhesion molecule 1 (VCAM1) Biomarker Activity (AID 2283033). To be noted: primary human endothelial cells (HUVEC); actives raise or lower the signal. A digest of the protocol: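 Primary human umbilical vein endothelial cells, 4H stimulation system, treated for 24 h; cell-surface VCAM-1 quantified by ELISA. Bidirectional fitting against DMSO; cytotoxicity tracked by SRB total-protein staining in parallel cultures.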

Read-out in assay [4]: Interferon-gamma inducible Protein 10 (IP10), CXCL10 (gene 3627)
Kind of assay: BSK_BE3C_IP10: BioMAP Diversity Plus: BE3C Assay for Interferon-gamma inducible Protein 10 (IP10) Biomarker Activity (AID 2283034). As to conditions: primary human bronchial epithelial cells; actives raise or lower the signal. A digest of the protocol: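 Primary human bronchial epithelial cells, with IP-10 measured by ELISA 24 hours after chemical dosing. Bidirectional fit against DMSO; cytotoxicity checked by SRB total protein staining in parallel cultures.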

Read-out in assay [5]: Monokine induced gamma interferon (MIG), CXCL9 (gene 4283)
Kind of assay: BSK_BE3C_MIG: BioMAP Diversity Plus: BE3C Assay for Monokine induced gamma interferon (MIG) Biomarker Activity (AID 2283035). To be noted: primary human bronchial epithelial cells; actives raise or lower the signal. A digest of the protocol:
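Primary human bronchial epithelial cells treated for 24 h; MIG levels measured by ELISA, fitted bidirectionally versus DMSO. Parallel SRB total-protein staining assessed cytotoxicity.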

Read-out in assay [6]: Transforming growth factor beta 1 (TGFb1), TGFB1 (gene 7040)
The experiment in a line: BSK_BE3C_TGFb1: BioMAP Diversity Plus: BE3C Assay for Transforming growth factor beta 1 (TGFb1) Biomarker Activity (AID 2283036). To be noted: primary human bronchial epithelial cells; actives raise or lower the signal. A digest of the protocol:
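Primary human bronchial epithelial cells dosed with chemical; TGF-b1 measured by ELISA 24 h after dosing. Bidirectional curve fitting against DMSO negative control; SRB total-protein staining in parallel cultures gauged cytotoxicity.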

Read-out in assay [7]: Plasminogen activator inhibitor-1 (PAI1), SERPINE1 (gene 5054)
The experiment in a line: BSK_BE3C_PAI1: BioMAP Diversity Plus: BE3C Assay for Plasminogen activator inhibitor-1 (PAI1) Biomarker Activity (AID 2283037). As to conditions: primary human bronchial epithelial cells; actives raise or lower the signal. In short, it runs like this:
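Primary human bronchial epithelial cells (BE3C system) exposed 24 h; PAI-1 quantified by ELISA. Parallel sulforhodamine B staining of total protein flags cytotoxicity. Bidirectional fit versus DMSO.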

Read-out in assay [8]: urokinase plasminogen activator (uPA), PLAU (gene 5328)
The experiment in a line: BSK_BE3C_uPA: BioMAP Diversity Plus: BE3C Assay for urokinase plasminogen activator (uPA) Biomarker Activity (AID 2283038).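 As to outcome: uPA protein level quantified by ELISA in cell cultures; uPA read one day after compound addition.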 As to conditions: primary human bronchial epithelial cells; actives raise or lower the signal. In short, it runs like this:
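Human primary bronchial epithelial cells were exposed to chemical for 24 h, then uPA levels were measured by ELISA. Responses were fitted bidirectionally against DMSO as negative control and baseline. Parallel SRB staining of total protein gauged overt cytotoxicity.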

Read-out in assay [9]: Urokinase-type plasminogen activator receptor (uPAR), PLAUR (gene 5329)
The experiment in a line: BSK_BE3C_uPAR: BioMAP Diversity Plus: BE3C Assay for Urokinase-type plasminogen activator receptor (uPAR) Biomarker Activity (AID 2283039).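 As to outcome: cells exposed to compound for one day before measurement.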 To be noted: primary human bronchial epithelial cells; actives raise or lower the signal. In short, it runs like this:
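Primary human bronchial epithelial cells dosed for 24 h; uPAR quantified by ELISA with bidirectional fitting against DMSO. Overt cytotoxicity assessed in parallel cultures by SRB total-protein staining (0.1% SRB, 560 nm).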

Read-out in assay [10]: Interleukin-6 (IL6), IL6 (gene 3569)
Kind of assay: BSK_CASM3C_IL6: BioMAP Diversity Plus: CASM3C Assay for Interleukin-6 (IL6) Biomarker Activity for (AID 2283040). To be noted: primary human coronary artery smooth muscle cells; actives raise or lower the signal.

Read-out in assay [11]: Tissue plasminogen activator (tPA), PLAT (gene 5327)
Kind of assay: BSK_BE3C_tPA: BioMAP Diversity Plus: BE3C Assay for Tissue plasminogen activator (tPA) Biomarker Activity (AID 2283041).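 As to outcome: tPA level quantified by ELISA one day after compound addition.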 To be noted: primary human bronchial epithelial cells; actives raise or lower the signal. A digest of the protocol: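 Primary human bronchial epithelial cells in the BE3C system, exposed to compound for 24 h. tPA was quantified by ELISA; DMSO served as baseline, with gain or loss of signal fitted. Cytotoxicity checked in parallel cultures by SRB total-protein staining.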

Read-out in assay [12]: Interleukin-8 (IL8), CXCL8 (gene 3576)
Kind of assay: BSK_CASM3C_IL8: BioMAP Diversity Plus: CASM3C Assay for Interleukin-8 (IL8) Biomarker Activity (AID 2283042).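 Also: IL-8 protein level quantified by ELISA.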 To be noted: primary human coronary artery smooth muscle cells; actives raise or lower the signal.

Read-out in assay [13]: Human Leukocyte Antigen - DR isotype (HLADR), HLA-DRA (gene 3122)
Kind of assay: BSK_CASM3C_HLADR: BioMAP Diversity Plus: CASM3C Assay for Human Leukocyte Antigen - DR isotype (HLADR) Biomarker Activity (AID 2283043).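 Also: cell-surface HLA-DR protein level quantified by ELISA.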 As to conditions: primary human coronary artery smooth muscle cells; actives raise or lower the signal.

Read-out in assay [14]: Macrophage colony-stimulating factor (MCSF), CSF1 (gene 1435)
Kind of assay: BSK_CASM3C_MCSF: BioMAP Diversity Plus: CASM3C Assay for Macrophage colony-stimulating factor (MCSF) Biomarker Activity (AID 2283044).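 Also: M-CSF protein amount quantified by ELISA after 24 h exposure.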 To be noted: primary human coronary artery smooth muscle cells; actives raise or lower the signal.

Read-out in assay [15]: Low-density lipoprotein receptor (LDLR), LDLR (gene 3949)
Kind of assay: BSK_CASM3C_LDLR: BioMAP Diversity Plus: CASM3C Assay for Low-density lipoprotein receptor (LDLR) Biomarker Activity (AID 2283045).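 Also: LDLR protein level on the cell surface quantified by ELISA.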 As to conditions: primary human coronary artery smooth muscle cells; actives raise or lower the signal.

Read-out in assay [16]: Monocyte Chemoattractant Protein-1 (MCP1), CCL2 (gene 6347)
Kind of assay: BSK_CASM3C_MCP1: BioMAP Diversity Plus: CASM3C Assay for Monocyte Chemoattractant Protein-1 (MCP1) Biomarker Activity (AID 2283046).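 Also: MCP-1 level quantified by ELISA 24 h after dosing.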 As to conditions: primary human coronary artery smooth muscle cells; actives raise or lower the signal.

The nature of assay [17]: BSK_CASM3C_Proliferation: Cell Proliferation Assessment in the BioMAP Diversity Plus: CASM3C Assay (AID 2283047).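 Also: sulforhodamine B total protein stain as relative cell number at 560 nm; sub-confluent cells exposed 48 h before staining; fitted both ways against DMSO so gain or loss of cell number.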 As to conditions: primary human coronary artery smooth muscle cells.
Read-out in assay [18]: Monokine induced gamma interferon (MIG), CXCL9 (gene 4283)
Kind of assay: BSK_CASM3C_MIG: BioMAP Diversity Plus: CASM3C Assay for Monokine induced gamma interferon (MIG) Biomarker Activity (AID 2283048). As to conditions: primary human coronary artery smooth muscle cells; actives raise or lower the signal.

Read-out in assay [19]: serum amyloid A (SAA), SAA1 (gene 6288)
Kind of assay: BSK_CASM3C_SAA: BioMAP Diversity Plus: CASM3C Assay for serum amyloid A (SAA) Biomarker Activity (AID 2283049).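 Also: SAA protein level quantified by ELISA.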 As to conditions: primary human coronary artery smooth muscle cells; actives raise or lower the signal.

A short description of assay [20]: BSK_CASM3C_SRB: Viability Assessment in the BioMAP Diversity Plus: CASM3C Assay (AID 2283050). To be noted: primary human coronary artery smooth muscle cells.

With `CNC(=O)CSP(=S)(OC)OC`, the outcome in assay [1], in assay [2], in [3], in assay [4], in assay [5] and in assay [6] was inactive. Moreover, the outcome in assay [7], in assay [8], in assay [9], in assay [10], in [11] and in assay [12] was inactive. Also, the outcome in assay [13], in [14], in assay [15], in assay [16], in assay [17] and in assay [18] was inactive. In addition, the outcome in [19] and in [20] was inactive.

One may read the AC50 as the concentration giving half of the maximal activity seen. Turning to `CC[C@H](C)[C@H]1O[C@]2(C=C[C@@H]1C)C[C@@H]1C[C@@H](C/C=C(\C)[C@@H](O[C@H]3C[C@H](OC)[C@@H](O[C@H]4C[C@H](OC)[C@@H](O)[C@H](C)O4)[C@H](C)O3)[C@@H](C)/C=C/C=C3\CO[C@@H]4[C@H](O)C(C)=C[C@@H](C(=O)O1)[C@]34O)O2` (tested in a mixture with another compound), the half-maximal activity concentration (AC50) in assay [1] is 5.27 µM (active); in assay [2] it was 5.87 µM (active); in assay [3] it was 11.6 µM (active); in assay [4], 5.96 µM (active); in [6], 20 µM (active); in [7] it was 5.51 µM (active). In addition, the AC50 in [8] is 5.41 µM (active); in assay [9], 6.13 µM (active); in [10], 13.9 µM (active); in assay [11], 5.27 µM (active); in [12], 17.4 µM (active); in assay [13], 9.73 µM (active). Besides, the AC50 in assay [14] was 20 µM (active); in assay [16], 11.7 µM (active); in assay [17], 6.85 µM (active); in [18], 29.7 µM (active); in assay [20] it was 15 µM (active). The result in [15] and in assay [19] was inactive.

In the case of `CCS(=O)(=O)c1cccnc1S(=O)(=O)NC(=O)Nc1nc(OC)cc(OC)n1`, the outcome in assay [1], in [2], in [3], in assay [4], in [5] and in assay [6] was inactive. The result in assay [7], in assay [8], in assay [9], in assay [10], in assay [11] and in assay [12] was inactive. For the same compound, the outcome in [13], in [14], in [15], in assay [16], in assay [17] and in assay [18] was inactive. For the same compound, in assay [20], the result was inactive. For the same compound, the concentration at half-maximal activity (AC50) in assay [19] is 16.4 µM (active).

Turning to `CN1CSC(=S)N(C)C1`, the result in assay [1], in assay [4], in assay [5], in assay [6], in assay [7] and in assay [8] was inactive. For the same compound, the outcome in assay [9], in [11], in [12], in [13], in assay [15] and in assay [16] was inactive. Besides, the result in assay [18], in [19] and in [20] was inactive. Besides, the AC50 in assay [2] is 20 µM (active); in [3], 16.9 µM (active); in assay [10], 16.4 µM (active); in assay [17], 14.5 µM (active).

In the case of `CCC(C)(NC(=O)c1cc(Cl)c(C)c(Cl)c1)C(=O)CCl` (configuration not stated), the AC50 in assay [1] is 20 µM (active); in assay [2], 13.6 µM (active); in assay [3], 10.5 µM (active); in assay [4], 34 µM (active); in assay [5] it was 32.8 µM (active); in [8], 29.7 µM (active). For the same compound, the AC50 in [9] was 31.5 µM (active); in [11] it was 11 µM (active); in assay [13] it was 17.7 µM (active); in assay [14], 25.2 µM (active); in assay [16], 22.9 µM (active); in assay [17] it was 18.5 µM (active). Besides, the AC50 in assay [18] is 17.5 µM (active); in [19] it was 14.4 µM (active); in [20], 23.4 µM (active). For the same compound, the result in assay [6], in assay [10], in assay [12] and in assay [15] was inactive.
